Source: PubChem BioAssay (several laboratories)
SKKanGAS inh = SKKanGAS growth inhibition; S. pyogenes SKKanGAS, kanamycin growth, BacTiter-Glo, 6 h; hit rate 1.3% among 300,000; inhibition, % at 7.5 µM; AID 1662;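 active means mean replicate score, as percent of positive control median, at least 50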;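 further: strain carries kanamycin resistance gene driven by streptokinase promoter and grows in 40 µg/ml kanamycin; loss of luminescence reflects streptokinase promoter inhibition or plain growth inhibition; 0% = median of DMSO wells and 100% = positive control at its reference dose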
NALP1 yeast inh = inhibitors of NALP1 inflammasome in yeast; S. cerevisiae NALP1/ASC/caspase-1 growth, X-gal OD620, 72 h; inhibition, % at 10 µM; hit rate 0.61% among 280,000; AID 2071; in the data active means inhibition mostly above about 24%, no sharp cut-off; inactive means mostly below about 32%
TIM10 inh = growth inhibitors of TIM10 yeast strain | hit rate 1.4% among 330,000 | S. cerevisiae TIM10 strain growth, BacTiter-Glo luminescence, 24 h | inhibition, % at 10 µM | AID 463195;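 active means inhibition of 40% or more at the single tested concentration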;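 further: wild-type TIM10 isogenic control strain grown at permissive 25 °C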
tim23-1 inh = tim23-1 yeast growth inhibition. hit rate 1.3% among 330,000. inhibition, % at 20 µM. S. cerevisiae tim23-1 growth, BacTiter-Glo luminescence, 24 h;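 active means growth inhibition of the mutant yeast at or above 50%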;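 further: temperature-sensitive mutant grown at 25 °C; plate controls were DMSO-treated mutant yeast for no effect and medium wells lacking yeast for full effect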
PfHsp90 yeast 2 = inhibits growth of yeast expressing Plasmodium falciparum Hsp90 | hit rate 0.32% among 310,000 | S. cerevisiae expressing PfHsp90, BacTiter-Glo ATP, 48 h; yeast lacking PDR1 and PDR3 efflux regulators | inhibition, % at 9.4 µM;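 active means every replicate shows inhibition above about 80%, whatever the replicate mean, limit read from the data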;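 further: 0% = DMSO neutral controls and 100% = 20 µM radicicol positive controls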
tim10-1 inh = growth inhibitors of tim10-1 mutant yeast; hit rate 2.2% among 330,000; S. cerevisiae tim10-1 ts strain growth, BacTiter-Glo, 24 h; inhibition, % at 20 µM;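 active means inhibition of at least 40%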;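 further: mutant grown at 25 °C; 0% = DMSO wells with yeast and 100% = wells holding no yeast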
tim10 confirm = TIM10 yeast growth inhibition, confirmed | shares compounds with TIM10 inh | inhibition, % at 10 µM | AID 463215 | hit rate 63% among 4,600 | S. cerevisiae tim10 strain growth, BacTiter-Glo luminescence, 24 h;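 active means inhibition of yeast growth at or above a set limit in either of two replicates at 10 µM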;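 further: this counterscreen used the strain with wild-type TIM10; 0% = yeast with DMSO and 100% = medium wells lacking yeast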
Starred values were filed as active, the others as inactive; · = not tested or not shown. Compounds with a hit are over-represented: about 4.8% of the library has one in this group of screens.

SMILES | SKKanGAS inh | NALP1 yeast inh | TIM10 inh | tim23-1 inh | PfHsp90 yeast 2 | tim10-1 inh | tim10 confirm
CCN(C(=O)CSc1nc2cc(C(=O)O)ccc2c(=O)n1Cc1ccccc1)c1ccccc1 | 37 | 10 | 10 | 15 | 8 | 20 | ·
Cc1ccc(Sc2cnn(-c3ccccc3)c(=O)c2Cl)cc1 | 9 | -5 | 52* | 44 | -11 | 39 | 46*
O=C(CSc1nc2ccccc2c(=O)n1CC1CCCO1)Nc1ccccc1 (stereo unspecified) | 5 | 7 | -7 | 14 | 10 | 9 | ·
Cc1ccccc1C(=O)NNC(=S)NC(=O)c1ccc(Cl)cc1Cl | 28 | -10 | 23 | 0 | -95 | 15 | ·
O=C(Nc1ccc2ccccc2n1)c1ccccc1Br | 9 | 8 | 16 | 10 | 11 | 1 | ·
CC(=O)Nc1ccc(O)c(-c2nc3ccccc3s2)c1 | -17 | 14 | 46* | 28 | 4 | 3 | -2
Cc1nnc(-c2ccc(N3CCOCC3)c([N+](=O)[O-])c2)o1 | · | · | -11 | -1 | 3 | -6 | ·
O=C(CSc1ncn(-c2ccccc2)n1)c1cccs1 | 0 | 13 | 48* | 16 | -31 | 28 | -7
CN1CCN(C(=O)c2cc3cc(F)ccc3[nH]2)CC1 | 1 | 10 | 6 | -13 | 0 | 0 | ·
Cc1nn(Cc2ccc(Cl)cc2)c(=O)n1N(C)c1ncc(C(F)(F)F)cc1Cl | 11 | 0 | 55* | 5 | -3 | 40 | -1
CSc1nc(-c2ccccc2)nn1C(=O)c1ccc(Cl)cc1 | 6 | 11 | 49* | 37 | 2 | 30 | -24
N#CC1=C(N)SC(N)=C(C#N)C1CCc1ccccc1 | 11 | -3 | 70* | 33 | -1 | 30 | -14
Cc1cccc(CSc2nnc(-c3ccccn3)n2N)c1 | 3 | 21 | 16 | 22 | 17 | 5 | ·
COCCCNC(=O)/C(C#N)=C/c1cccc(NC(=O)c2ccccc2Cl)c1 | -5 | 29 | 45* | 44 | -27 | 32 | 46*
COc1ccccc1NC(=S)N1CCN(c2ncccn2)CC1 | -1 | 1 | 95* | 2 | -7 | -14 | 3
Oc1ccc(CN2CCc3ccccc3C2)c2cccnc12 | 83* | · | 41* | 12 | 9 | 8 | 26
CCC(C)(C)n1nnnc1C(c1ccc2ncccc2c1)N1CCCCCC1 (stereo unspecified) | 3 | -4 | 43* | 42 | -18 | 35 | -22
CN(C)CCNC(=O)C(c1ccccc1)c1ccccc1 | -8 | -4 | 7 | -2 | 5 | 5 | ·
Cc1ccc(Cl)cc1N1CCN(C(=O)CCCn2c(=O)c3cccn3c3cccnc32)CC1 | 32 | 22 | 20 | 35 | -7 | 36 | ·
O=S(=O)(Nc1ccc(-n2cccc2)cc1)c1ccc(Cl)c(Cl)c1 | 50* | -5 | 45* | 40 | -15 | -57 | 41*
CCN(CC)CCN(C(=O)c1ccc2c(c1)CCCC2)c1nc2c(C)cccc2s1 | 5 | 13 | 40* | 48 | 4 | 39 | 12
CC(Sc1nc(N)c2c3c(sc2n1)CSC(C)(C)C3)C(=O)Nc1ccccc1 (stereo unspecified) | 22 | 26 | 47* | 39 | 10 | 36 | -35
Cn1c(=O)oc2cc(S(=O)(=O)NCCN3CCN(c4ccccc4)CC3)ccc21 | -11 | -18 | 0 | 15 | -3 | 10 | ·
Cc1[nH]c2ccccc2c1C(=O)/C=C\c1ccccc1Cl | -10 | · | 43* | 47 | 9 | 30 | 12
COc1ccc(C(=O)Nc2nnc(S(=O)(=O)N3CCCCCC3)s2)cc1OC | 13 | 13 | 11 | 7 | -9 | 6 | ·
CC(C)(C)c1ccc(OCC(O)CN2CCOCC2)cc1 (stereo unspecified) | -6 | · | 48* | -4 | -16 | 4 | 8
CC(C)CC(=O)NC(=S)Nc1cccc(NC(=O)c2ccccc2Cl)c1 | 0 | 9 | 45* | 34 | 12 | 22 | 34*
O=S(=O)(Cc1ccc(Cl)cc1)Oc1ccc(Cl)cc1 | · | · | · | · | -3 | · | ·
COCCNC(=O)/C(C#N)=C/c1ccc(OC(=O)c2cccs2)c(OC)c1 | -9 | -34 | · | · | -38 | · | ·
